Bioassay records as filed in PubChem.
Luciferase inh: firefly luciferase inhibition. P08659. purified firefly luciferase, luminescence, 8 min. Potency, µM (series often up to 57.1 µM), usual class: inhibitors. actives 2.2% (n = 72,000). AID 411; further: nearly all actives have a fitted effect of over 40% in size
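Compounds were tested as concentration series (qHTS) against purified P. pyralis luciferase with luciferin and 10 uM ATP in 50 mM imidazole pH 7.2, 50 mM KCl, 7 mM MgCl2, 0.01% Tween 20, 0.05% BSA. Luminescence was read after 8 min at ambient temperature.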
15-hLO inh: blocks human 15-lipoxygenase activity; P16050; purified 15hLO-1, xylenol orange hydroperoxide absorbance; Potency, µM (highest dose often 57.1 µM), actives largely listed as inhibitors; actives 1.4% (n = 74,000); further: nearly all actives have a fitted effect of over 55% in size
Target sequence (P16050 whole entry, looked up): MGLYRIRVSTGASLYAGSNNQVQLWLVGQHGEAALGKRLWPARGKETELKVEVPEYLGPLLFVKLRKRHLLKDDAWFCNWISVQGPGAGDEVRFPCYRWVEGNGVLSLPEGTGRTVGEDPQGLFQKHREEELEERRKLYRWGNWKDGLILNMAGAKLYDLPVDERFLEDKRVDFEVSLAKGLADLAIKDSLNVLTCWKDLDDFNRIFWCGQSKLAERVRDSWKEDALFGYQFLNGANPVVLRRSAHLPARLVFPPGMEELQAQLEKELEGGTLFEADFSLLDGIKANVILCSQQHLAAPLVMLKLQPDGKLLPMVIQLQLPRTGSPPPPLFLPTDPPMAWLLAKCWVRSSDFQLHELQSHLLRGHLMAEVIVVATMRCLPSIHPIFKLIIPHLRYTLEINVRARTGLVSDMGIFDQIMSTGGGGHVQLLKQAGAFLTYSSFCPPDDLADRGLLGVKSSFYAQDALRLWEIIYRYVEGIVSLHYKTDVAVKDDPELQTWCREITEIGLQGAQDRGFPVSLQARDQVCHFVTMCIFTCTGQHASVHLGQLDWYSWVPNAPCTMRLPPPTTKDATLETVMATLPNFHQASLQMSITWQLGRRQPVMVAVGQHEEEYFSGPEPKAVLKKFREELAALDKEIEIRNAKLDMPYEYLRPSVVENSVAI
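Readout: Fe(III)-xylenol orange absorbance, 573-to-405 nm ratio as reaction progress. Enzyme 40 nM purified human 15hLO-1, substrate 50 uM arachidonic acid, 6 min RT after 15 min compound preincubation; Hepes pH 7.5 buffer with Triton X-100.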
Hsp90 Hop PPI: changes Hsp90-Hop TPR2A binding signal, up or down | AlphaScreen TPR2A-His6 binding biotin-Hsp90 C-terminal peptide | actives 0.44% (n = 71,000) | Potency, µM (doses to about 57 µM); active means well fitted curve in either direction with a large enough effect; inconclusive means small, poorly fitted or top-dose-only effect, or another doubt
Bst PK mod: modulators of Bacillus stearothermophilus pyruvate kinase; Potency, µM; purified pyruvate kinase, luminescence ATP production; ribose 5-phosphate activator present at AC10; actives 1.2% (n = 51,000); in the data active means potency below about 11 µM; inconclusive means mostly about 12 µM to 25 µM;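 the screen sought inhibitors and activators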
Tau fil binding: binders of human tau filaments; Potency, µM (highest dose often 57.1 µM); AID 596; actives 2% (n = 71,000); P10636; recombinant tau filaments, thioflavin S fluorescence, 15 h; filaments grown with octadecylsulfate alongside compound;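 further: actives lower thioflavin S fluorescence by blocking filaments or displacing dye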
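Assay mix: 1 uM His-tagged tau, 30 uM sodium octadecylsulfate, thioflavine S dye in HEPES/NaCl/DTT buffer. Compound is added prior to the inducer. Fluorescence after 15 h at 37 C.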
ERK AVP inh: blocks ERK signaling stimulated by vasopressin; HEK293-V1b, vasopressin-stimulated pERK AlphaScreen; actives 0.99% (n = 72,000); Potency, µM (top dose mostly 57.5 µM), actives largely listed as inhibitors; further: nearly all actives have a fitted effect of over 55% in size
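Overnight-seeded V1b-HEK293 cells in 1% FBS got compound, then vasopressin (25 nM final, 5 min, 37C), then lysis buffer. AlphaScreen detection of phospho-ERK; activity normalized to basal and full-stimulation controls.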
Each line names hits and unclear results; the compound was inactive in the other large screens. Compounds with a hit are over-represented: about 6.1% of the library has one in this group of screens. Unless noted, the call rests on the fitted dose curve; in most records, active means well fitted curve in the direction sought with a large enough effect; inconclusive means small, poorly fitted or top-dose-only effect, or another doubt; inactive means no such curve, though single readings can be large; an effect the other way counts as inactive or inconclusive.

O=C1C2C(C(=O)N1Cc1ccco1)C1C=CC2C12CC2 (stereo not given)	none
CC(C)(C)n1ncc2c(=O)n(Cc3c(F)cccc3Cl)cnc21	Bst PK mod 9.95, ERK AVP inh inconclusive
CC(C)[C@@H](CC(=O)N[C@@H]1CCNC[C@H]1C(=O)N[C@H](CC(=O)N[C@@H](CCC(=O)O)CC(=O)O)Cc1c[nH]c2ccccc12)NC(=O)C[C@H](CO)NC(=O)[C@@H]1CNCC[C@H]1N	Hsp90 Hop PPI 32µM, Tau fil binding inconclusive (no result: Luciferase inh, 15-hLO inh, Bst PK mod, ERK AVP inh)
CCOc1ccc(C(=O)N2CCCN(C(=O)c3ccc(OCC)cc3)CC2)cc1	none (no result: Luciferase inh, Hsp90 Hop PPI, Bst PK mod, Tau fil binding, ERK AVP inh)
COc1cc(C2C(C#N)=C(N)Oc3c2oc(CO)cc3=O)ccc1OC(C)C (stereo not given)	15-hLO inh 20µM
Cc1nc2cnc(N3CCN(C)CC3)nc2n(Cc2ccc(F)cc2)c1=O	none (no result: Bst PK mod)
Nc1ccc(N)c(Cl)c1	15-hLO inh inconclusive, Tau fil binding 32µM (no result: Luciferase inh, Bst PK mod)
CCOC(=O)c1c(-c2ccc(C)o2)csc1N	15-hLO inh 1.58µM, Hsp90 Hop PPI inconclusive, ERK AVP inh inconclusive (no result: Bst PK mod)
N#CC1=C2SCN(c3ccc(F)cc3)CN2C(=O)CC1c1cccc(F)c1 (stereo not given)	15-hLO inh inconclusive (no result: Bst PK mod)
O=C(Nc1ccccc1C(=O)NCc1ccco1)c1ccccc1	none (no result: Bst PK mod)
Cn1c(=O)c2c(nc(NCc3ccco3)n2C/C=C/c2ccccc2)n(C)c1=O	ERK AVP inh 31.6µM
Cc1ccc(-n2nc3ccc(N)cc3n2)cc1	Luciferase inh 2µM, Tau fil binding 13µM (no result: Bst PK mod)
Cc1cccc(-c2ccc(C=Nc3c(C)n(C)n(-c4ccccc4)c3=O)o2)c1	Hsp90 Hop PPI inconclusive (no result: Bst PK mod)
CCCCCCCCO	none (no result: Luciferase inh, Bst PK mod)
COC(=O)NC(c1cccs1)C(C(C)=O)C(=O)OC (stereo not given)	none (no result: Luciferase inh, Hsp90 Hop PPI, Bst PK mod, Tau fil binding)
COc1ccc(C2CC(=O)c3cnc(NC(=O)c4ccccc4OC)nc3C2)c(OC)c1 (stereo not given)	ERK AVP inh 10µM
N#Cc1cccc(NC(=O)N2CC3(CCN(C(=O)c4cc(C(F)(F)F)cc(C(F)(F)F)c4)CC3)C2)c1	none (no result: Bst PK mod)
CCCCCCc1ccc(-c2ncc(N)cn2)cc1	Tau fil binding 25µM (no result: Bst PK mod)
COC(=O)C1OC(=O)C2O[C@@]23[C@]2(C)C(OC(C)=O)CC4C(C)(C)C(=O)CC[C@]4(C)C2CC[C@@]13C (stereo not given in full)	none (no result: Luciferase inh, Hsp90 Hop PPI, Bst PK mod, Tau fil binding)
CC(C)N(C(=O)Nc1ccc2nccnc2c1)C(C)C	none (no result: Luciferase inh, Hsp90 Hop PPI, Bst PK mod, Tau fil binding, ERK AVP inh)
O=c1ccn(Cc2ccccc2)c(=O)n1Cc1ccccc1	none
CCOC(=O)c1sc(NC(=O)c2cccs2)cc1C	Luciferase inh 2µM (no result: Bst PK mod)
O=S(=O)(NC1CC2CCC1C2)c1ccc2c(c1)OCCO2 (stereo not given)	ERK AVP inh 25µM
CN(Cc1ccccc1)c1nc2c(c(=O)[nH]c(=O)n2C)n1Cc1ccccc1Cl	ERK AVP inh 16µM
O=C1C(C=NCc2ccco2)=C(O)c2ccccc21	Luciferase inh 13µM, Tau fil binding 25µM (no result: Bst PK mod)
COc1ccc(-c2nn(-c3ccccc3)cc2/C=N/n2cnnc2)cc1OC	Luciferase inh inconclusive (no result: Bst PK mod)
O=C(C[N+]12CN3CN(CN(C3)C1)C2)c1ccc(-c2ccccc2)cc1	Tau fil binding 3.2µM (no result: Bst PK mod)
O=C(COc1ccccc1)Nn1cnc2ccccc21	15-hLO inh 12.6µM
CCOC(=O)c1cc2c(=O)n3cccc(C)c3nc2n(CCc2ccccc2)c1=N	none (no result: 15-hLO inh, Hsp90 Hop PPI, Tau fil binding, ERK AVP inh)
COc1cc2c(cc1OC)-c1cc(Nc3ccc4c(c3)OCCO4)nc(=O)n1CC2	Luciferase inh inconclusive, Tau fil binding inconclusive, ERK AVP inh 10µM (no result: Bst PK mod)
Cc1noc(C)c1-c1nc(NCc2cccs2)c2ccccc2n1	15-hLO inh 13µM, ERK AVP inh inconclusive (no result: Bst PK mod)
O=C1C(C=NCc2cccnc2)=C(O)c2ccccc21	Luciferase inh 10µM, Tau fil binding inconclusive (no result: Bst PK mod)
